# Measurements published in PubChem BioAssay (Tox21).
# Where “and” joins values, the source holds several entries; their conditions need not be identical. Equal entries are not always repeated. Values without a mark were called inactive. Results filed as inconclusive are left out. A call without a number means that no potency is given here. Calls of active or inactive are those of the source. Unless noted, the call rests on the fitted dose curve; in most records, active means well fitted curve in the direction sought with a large enough effect in the repeat runs; inconclusive means weak or mixed curves; inactive means no such curve, though single readings can be large; an effect the other way counts as inactive or inconclusive.
# Assays:
# [1] = qHTS assay to test for compound auto fluorescence at 535 nm (green) in HEK293 cells (AID 720680)
# [2] = qHTS assay to test for compound auto fluorescence at 460 nm (blue) in HEK293 cell free culture (AID 720681)
# Method in brief: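 Blue fluorescence (Ex 405/Em 460 nm, triamterene-equivalent) was read immediately after pin transfer of compound or DMSO into medium (DMEM, 10% FBS) without cells.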
# [3] = qHTS assay to test for compound auto fluorescence at 535 nm (green) in HEK293 cell free culture (AID 720682)
# Method in brief: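 Compounds were pin-transferred into cell-free DMEM with 10% FBS, and green fluorescence was read at excitation 485 nm and emission 535 nm. Intensities were expressed as fluorescein-equivalent values.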
# [4] = qHTS assay to test for compound auto fluorescence at 590 nm (red) in HepG2 cell free culture (AID 720684)
# Method in brief: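 Steps: dispense MEM/10% FBS medium, no cells; pin compound or DMSO vehicle; read red channel, Ex/Em 540/590 nm. Output given as Rose Bengal sodium equivalents.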
# [5] = qHTS assay to test for compound auto fluorescence at 460 nm (blue) in HepG2 cell free culture (AID 720685)
# Method in brief: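 Compound (23 nL) or DMSO pinned into cell-free MEM with 10% FBS; blue fluorescence read at 405/460 nm excitation/emission, expressed as auto-fluorescence equivalency to triamterene.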
# [6] = qHTS assay to test for compound auto fluorescence at 535 nm (green) in HepG2 cell free culture (AID 720686)
# [7] = target: Glucocorticoid receptor (Homo sapiens) (UniProt P04150); assay: qHTS assay to identify small molecule agonists of the glucocorticoid receptor (GR) signaling pathway (AID 720691; active means well fitted activation curve with a large enough effect in the signal ratio in the repeat runs, not every such curve was filed as active; the % refers to the signal ratio)
# Chain of Glucocorticoid receptor (Homo sapiens) (P04150 whole entry, looked up): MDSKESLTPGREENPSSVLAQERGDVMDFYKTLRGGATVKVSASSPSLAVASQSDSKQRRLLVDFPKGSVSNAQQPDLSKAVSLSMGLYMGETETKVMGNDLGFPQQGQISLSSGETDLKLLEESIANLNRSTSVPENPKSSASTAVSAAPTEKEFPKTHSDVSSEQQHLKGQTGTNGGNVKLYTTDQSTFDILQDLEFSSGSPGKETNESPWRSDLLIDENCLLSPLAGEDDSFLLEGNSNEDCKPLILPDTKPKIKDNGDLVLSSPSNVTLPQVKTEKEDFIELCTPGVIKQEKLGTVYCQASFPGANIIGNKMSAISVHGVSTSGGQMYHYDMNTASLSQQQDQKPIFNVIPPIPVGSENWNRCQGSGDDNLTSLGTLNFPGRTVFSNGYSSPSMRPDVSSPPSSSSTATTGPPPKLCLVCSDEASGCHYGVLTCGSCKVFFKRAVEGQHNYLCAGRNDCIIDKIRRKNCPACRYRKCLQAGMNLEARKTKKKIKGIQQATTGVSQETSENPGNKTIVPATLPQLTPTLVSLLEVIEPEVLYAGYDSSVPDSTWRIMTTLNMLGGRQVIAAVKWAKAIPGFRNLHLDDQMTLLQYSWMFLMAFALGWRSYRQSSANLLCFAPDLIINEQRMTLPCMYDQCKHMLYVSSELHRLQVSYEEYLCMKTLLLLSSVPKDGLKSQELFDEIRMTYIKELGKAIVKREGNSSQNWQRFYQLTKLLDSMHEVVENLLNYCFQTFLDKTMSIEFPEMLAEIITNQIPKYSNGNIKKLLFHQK
# Method in brief: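 Reporter read-out: fluorescence intensity following 2 h room-temperature LiveBLAzer B/G FRET substrate loading. Prior step: GR-bla HeLa cells held 4 h, then treated 18 h at 37 C.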
# [8] = target: Glucocorticoid receptor (Homo sapiens) (UniProt P04150); assay: qHTS assay to identify small molecule antagonists of the glucocorticoid receptor (GR) signaling pathway (AID 720692; active means well fitted inhibition curve with a large enough effect in the signal ratio in the repeat runs, not every such curve was filed as active; the % refers to the signal ratio)
# Method in brief: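 Dexamethasone (5 nM final) stimulated a stably integrated GRE-beta-lactamase reporter in HeLa cells during 18 h co-incubation with compounds; signal was quantified as fluorescence intensity of B/G FRET substrate after 2 h.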
# [9] = qHTS assay to identify small molecule antagonists of the glucocorticoid receptor (GR) signaling pathway - cell viability counter screen (AID 720693); further: nearly all actives have a fitted effect of over 55% in size
# [10] = qHTS assay for identifying genotoxic compounds that show differential cytotoxicity against isogenic chicken DT40 cell lines with known DNA damage response pathways - Rev3 mutant cell line (AID 743014); further: nearly all actives have a fitted effect of over 55% in size; further: potency means the concentration at half of the fitted maximal effect
# [11] = qHTS assay for identifying genotoxic compounds that show differential cytotoxicity against isogenic chicken DT40 cell lines with known DNA damage response pathways - Rad54/Ku70 mutant cell line (AID 743015); further: nearly all actives have a fitted effect of over 60% in size
# [12] = qHTS assay to identify small molecule antagonists of the androgen receptor (AR) signaling pathway using the MDA cell line - cell viability counter screen (AID 743041; further: nearly all actives have a fitted effect of over 45% in size)
# Method in brief: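 Cells were plated at 3,000 per well and left 5 h. Compounds in DMSO were then pinned in, followed by R1881. After 16 h at 37C, CellTiter-Fluor fluorescence gave viability.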
# [13] = qHTS assay to identify small molecule antagonists of the androgen receptor (AR) signaling pathway - cell viability counter screen (AID 743033; further: nearly all actives have a fitted effect of over 45% in size)
# [14] = qHTS assay to test for compound auto fluorescence at 590 nm (red) in HEK293 cell free culture (AID 720683)
# Method in brief: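 Red-channel autofluorescence of compounds in culture medium (DMEM, 10% FBS), no cells, measured at 540/590 nm. Rose Bengal sodium is the reference fluorophore for equivalence.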
# [15] = qHTS assay for identifying genotoxic compounds that show differential cytotoxicity against isogenic chicken DT40 cell lines with known DNA damage response pathways - wild type cell line (AID 743012); further: nearly all actives have a fitted effect of over 60% in size; further: potency means the concentration at half of the fitted maximal effect
# Method in brief: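 Using parental DT40 (300 cells/well), compounds delivered in DMSO incubate 40 h at 37 C/5% CO2. CellTiter-Glo reagent then stands 30 min at room temperature, and luminescence gives cell viability.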
# [16] = target: Androgen receptor (Homo sapiens) (UniProt P10275); assay: qHTS assay to identify small molecule antagonists of the androgen receptor (AR) signaling pathway (AID 743035; active means well fitted inhibition curve with a large enough effect in the signal ratio in the repeat runs, not every such curve was filed as active; the % refers to the signal ratio)
# Chain of Androgen receptor (Homo sapiens) (P10275 whole entry, looked up): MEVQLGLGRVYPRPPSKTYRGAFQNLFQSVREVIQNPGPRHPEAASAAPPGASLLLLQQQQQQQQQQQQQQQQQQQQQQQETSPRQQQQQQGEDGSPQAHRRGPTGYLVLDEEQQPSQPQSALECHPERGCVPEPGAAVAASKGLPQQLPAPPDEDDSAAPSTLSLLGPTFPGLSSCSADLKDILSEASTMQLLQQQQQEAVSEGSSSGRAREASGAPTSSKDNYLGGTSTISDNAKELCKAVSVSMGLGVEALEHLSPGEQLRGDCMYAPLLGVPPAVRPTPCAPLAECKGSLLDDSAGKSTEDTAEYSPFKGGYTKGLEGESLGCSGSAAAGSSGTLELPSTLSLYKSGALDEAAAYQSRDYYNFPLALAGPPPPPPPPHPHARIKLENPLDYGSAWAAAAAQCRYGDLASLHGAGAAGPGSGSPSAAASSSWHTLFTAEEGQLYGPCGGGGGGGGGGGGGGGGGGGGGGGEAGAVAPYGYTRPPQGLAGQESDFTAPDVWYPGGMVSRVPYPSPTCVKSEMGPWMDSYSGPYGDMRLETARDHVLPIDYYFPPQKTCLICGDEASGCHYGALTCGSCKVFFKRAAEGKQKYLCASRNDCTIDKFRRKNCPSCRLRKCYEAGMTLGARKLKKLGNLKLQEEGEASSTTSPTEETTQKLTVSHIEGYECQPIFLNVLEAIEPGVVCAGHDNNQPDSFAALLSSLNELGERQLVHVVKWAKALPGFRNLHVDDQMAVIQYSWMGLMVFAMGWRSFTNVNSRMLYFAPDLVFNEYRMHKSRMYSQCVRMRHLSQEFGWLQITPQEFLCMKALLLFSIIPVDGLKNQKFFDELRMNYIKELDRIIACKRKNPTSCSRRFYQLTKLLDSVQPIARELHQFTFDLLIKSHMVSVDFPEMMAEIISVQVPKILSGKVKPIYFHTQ
# Method in brief: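 Using qHTS, AR-UAS-bla GripTite HEK293 cells received compound, then R1881, and were cultured 16 h at 37C/5% CO2 before a 2 h room-temperature LiveBLAzer B/G FRET substrate step and fluorescence measurement.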
# [17] = target: Androgen receptor (Homo sapiens) (UniProt P10275); assay: qHTS assay to identify small molecule agonists of the androgen receptor (AR) signaling pathway (AID 743036; active means well fitted activation curve with a large enough effect in the signal ratio in the repeat runs, with a control signal flat, not every such curve was filed as active; the % refers to the signal ratio)
# Method in brief: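 Activation was read as beta-lactamase FRET signal from LiveBLAzer B/G substrate, added for 2 h at room temperature. Before that, GeneBLAzer AR-UAS-bla GripTite (HEK293) cells had 16 h compound exposure at 37C.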
# [18] = target: Androgen receptor (Homo sapiens) (UniProt P10275); assay: qHTS assay to identify small molecule agonists of the androgen receptor (AR) signaling pathway using the MDA cell line (AID 743040; further: nearly all actives have a fitted effect of over 20% in size)
# Method in brief: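 Cells plated, 5 h at 37C/0% CO2; compound or DMSO pinned; 16 h at 37C; ONE-Glo added; luminescence measured after 30 min at room temperature. Reporter line: MDA-kb2 with MMTV-luciferase responsive to AR and GR.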
# [19] = target: Androgen receptor (Homo sapiens) (UniProt P10275); assay: qHTS assay to identify small molecule antagonists of the androgen receptor (AR) signaling pathway using the MDA cell line (AID 743042; further: nearly all actives have a fitted effect of over 55% in size)
# Method in brief: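 Antagonist mode: compounds plus R1881 agonist added to MDA-kb2 AR-luc cells, incubated 16 h at 37C. Luciferase reporter luminescence quantified, with multiplexed CellTiter-Fluor readout for cell viability.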
# [20] = qHTS assay to test for compound auto fluorescence at 460 nm (blue) in HepG2 cells (AID 720687)
# Method in brief: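 Blue-channel autofluorescence (Ex/Em 405/460 nm, triamterene-equivalent) was measured after 1 hr compound exposure at 37 C, 5% CO2. Cells were HepG2, plated overnight at 37 C in MEM plus 10% FBS.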
smiles,measurement,setting,value
NCCCC[C@H](N[C@@H](CCc1ccccc1)C(=O)O)C(=O)N1CCC[C@H]1C(=O)O,"fluorescence, % of fluorescein",[1],-0.012% [at 18.6 µM]
same,"fluorescence, % of fluorescent control",[2],-0.095% [at 18.6 µM]
same,activity change,[3],-0.028% [at 18.6 µM]
same,"fluorescence, % of Rose Bengal",[4],-0.221% [at 18.6 µM]
same,"fluorescence, % of fluorescent control",[5],-0.005% [at 18.6 µM]
same,"fluorescence, % of fluorescein control",[6],-0.127% [at 18.6 µM]
same,Potency,[7],inactive
same,Potency,[8],inactive
same,outcome,[9],inactive
same,Potency,[10],inactive
same,Potency,[11],inactive
same,Potency,[12],inactive
CC(C)(N)C#N,outcome,[1],inactive
same,outcome,[2],inactive
same,outcome,[3],inactive
same,outcome,[4],inactive
same,outcome,[5],inactive
same,outcome,[6],inactive
same,Potency,[7],inactive
same,outcome,[9],inactive
same,Potency,[10],inactive
same,outcome,[13],inactive
same,Potency,[12],inactive
Cc1nc2ccc(CN(C)c3ccc(C(=O)N[C@@H](CCC(=O)O)C(=O)O)s3)cc2c(=O)[nH]1,outcome,[1],inactive
same,outcome,[2],inactive
same,outcome,[3],inactive
same,outcome,[14],inactive
same,outcome,[5],inactive
same,outcome,[6],inactive
same,outcome,[9],inactive
same,Potency,[15],3.8 nM (active) and 7.5 nM (active)
same,Potency,[10],2.7 nM (active) and 5.3 nM (active)
same,outcome,[13],inactive
same,Potency,[16],inactive
same,outcome,[17],inactive
same,Potency,[18],inactive
same,Potency,[12],inactive
same,outcome,[19],inactive
NS(=O)(=O)Cc1noc2ccccc12,outcome,[1],inactive
same,outcome,[2],inactive
same,outcome,[3],inactive
same,outcome,[14],inactive
same,outcome,[5],inactive
same,outcome,[6],inactive
same,outcome,[20],inactive
same,outcome,[9],inactive
same,Potency,[15],inactive
same,Potency,[11],inactive
same,outcome,[13],inactive
same,Potency,[16],inactive
same,outcome,[17],inactive
same,Potency,[18],inactive
same,outcome,[19],inactive
Cc1ccc(-c2ncc(Cl)cc2-c2ccc(S(C)(=O)=O)cc2)cn1,outcome,[1],inactive
same,outcome,[2],inactive
same,outcome,[3],inactive
same,outcome,[4],inactive
same,outcome,[5],inactive
same,outcome,[6],inactive
same,outcome,[20],inactive
same,outcome,[9],inactive
same,Potency,[15],inactive
same,Potency,[10],inactive
same,Potency,[11],inactive
same,outcome,[13],inactive
same,Potency,[16],inactive
same,outcome,[17],inactive
same,Potency,[18],inactive
same,Potency,[12],inactive
same,outcome,[19],inactive
CO[C@@]1(NC(=O)CSC[C@@H](N)C(=O)O)C(=O)N2C(C(=O)O)=C(CSc3nnnn3C)CS[C@@H]21,outcome,[1],inactive
same,outcome,[2],inactive
same,outcome,[3],inactive
same,outcome,[14],inactive
same,outcome,[5],inactive
same,outcome,[6],inactive
same,outcome,[9],inactive
same,Potency,[15],inactive
same,Potency,[10],inactive
same,Potency,[11],inactive
same,outcome,[13],inactive
same,outcome,[17],inactive
same,Potency,[18],inactive
same,Potency,[12],inactive
same,outcome,[19],inactive
CCOC(=O)COC(=O)c1ccccc1C(=O)OCC,outcome,[1],inactive
same,outcome,[2],inactive
same,outcome,[3],inactive
same,outcome,[4],inactive
same,outcome,[5],inactive
same,outcome,[6],inactive
same,outcome,[20],inactive
same,Potency,[7],inactive
same,Potency,[8],inactive
same,outcome,[9],inactive
same,Potency,[15],inactive
same,Potency,[10],inactive
same,Potency,[11],inactive
same,outcome,[13],inactive
same,Potency,[12],inactive
